{"source": "PubChem BioAssay (NCI)", "note": "“And” between values parts separate entries of the source, which are not always exact repeats. Identical values can stand only once. The panel holds about 83,000 compounds, 20% with a hit somewhere; the sample as a whole holds those more often.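 Treatment: one concentration, 48 hours, 96-well format. Scoring: percent growth, with anything below 10 considered active.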 The source made the active and inactive calls.", "data": [{"system": "HL-60(TB) leukemia", "test": "NCI-60 one-dose screen, 48 h (100 = growth as untreated, 0 = no growth, -100 = all killed)", "settings": "10 µM unless noted", "values": [{"smiles": "CNc1ccc(O)cc1", "growth": "103% (inactive) and 93% (inactive)"}, {"smiles": "CC(C)=NNc1ccccn1", "growth": "34.6% (inactive)"}, {"smiles": "O=C(CCN1C(=O)/C(=C/c2ccc(O)cc2)SC1=S)Nc1ccccc1", "growth": "61.2% (inactive)"}, {"smiles": "Cc1ccc(-c2cc(-c3ccc(Cl)cc3)nc(NC(=O)c3cccnc3)n2)cc1", "growth": "110% (inactive)"}, {"smiles": "O=C(CCC(C(=O)c1ccccc1)c1ccccc1)c1ccccc1", "note": "(stereo not given)", "growth": "28.1% (inactive)"}, {"smiles": "CCN1C(=O)N(CC)C2Nn3c(s/c(=C4\\C(=O)N(C)c5ccccc54)c3=O)=NC21", "note": "(stereo not given)", "growth": "21.1% (inactive)"}, {"smiles": "c1ccc(Nc2ccc(Nc3nc(-c4ccccc4)nc4ccccc34)cc2)cc1", "growth": "87.1% (inactive)"}, {"smiles": "Clc1ccc(CNc2c3ccccc3nc3ccccc23)cc1", "growth": "44.7% (inactive)"}, {"smiles": "CC(=O)OC1C=CC(OC(C)=O)O1", "note": "(stereo not given)", "growth": "102% (inactive)"}, {"smiles": "O=C1/C(=C/c2ccc(Cl)c(Cl)c2)CN(C(=O)C(Cl)Cl)C/C1=C\\c1ccc(Cl)c(Cl)c1", "growth": "-15.2% (active)"}, {"smiles": "N#CCNC(=O)c1ccc(-c2ccnc(Nc3ccc(N4CCOCC4)cc3)n2)cc1", "growth": "-25.3% (active)"}, {"smiles": "Cc1ccsc1-c1ccc2c(c1)COC2(CCCN(C)C)c1ccc(F)cc1", "note": "(stereo not given)", "growth": "23% (inactive)"}, {"smiles": "Cc1nc2ncnc(Cl)c2[nH]1", "growth": "75.4% (inactive)"}, {"smiles": "Cc1cc(Nc2ccc(Cl)c(Cl)c2)nc(N)n1", "growth": "62.7% (inactive)"}, {"smiles": "COc1ccc(CN2C(=O)/C(=C\\C(=O)c3ccc(OCCN4CCCCC4)cc3)c3ccccc32)cc1", "growth": "20% (inactive)"}, {"smiles": "Oc1ccccc1/C=N\\NC(=S)N/N=C/c1ccccc1O", "growth": "-7.82% (active) and 18.6% (inactive)"}, {"smiles": "C#CCOc1cccc(Nc2ncnc3ccc(NC(=O)CCl)cc23)c1", "growth": "-58.4% (active)"}, {"smiles": "COc1ccc(-c2nc3cc(C(=O)NCc4ccccc4)ccc3n2C2CCCCC2)cc1", "growth": "71.1% (inactive)"}, {"smiles": "Cc1ccc2c(N/N=C\\c3ccco3)cc(C)nc2n1", "growth": "-53.3% (active)"}, {"smiles": "COc1ccc(NC2=NC(C)(CO)CS2)cc1", "note": "(stereo not given)", "growth": "91.1% (inactive)"}, {"smiles": "Cn1cc(-c2csc(-c3cn(C(=O)OC(C)(C)C)c4ccc(Br)cc34)n2)c2ccnc(Cl)c21", "growth": "115% (inactive)"}, {"smiles": "OCc1cccc(-c2ccc3ncc(-c4nc(NC5CC5)ncc4F)n3c2)c1", "growth": "-62% (active)"}, {"smiles": "O=C1C=Cc2ccccc2/C1=C/c1nc(-c2ccccc2)oc1O", "growth": "101% (inactive)"}, {"smiles": "Cc1ccc(-c2nc(/C=C3/C(=O)Nc4ccccc43)c3ccccn23)cc1", "growth": "113% (inactive)"}, {"smiles": "O=[N+]([O-])c1ccc(NS(=O)(=O)c2ccccc2)c2ccccc12", "growth": "21.2% (inactive)"}, {"smiles": "CCCN(CCC)C(=O)c1ccc(C)cc1", "growth": "100% (inactive)"}, {"smiles": "CSc1nc(N)c(N)c(N)n1", "growth": "77.8% (inactive)"}, {"smiles": "CN(C)CCCOc1ccccc1NC1=C(Cl)C(=O)C(Nc2ccccc2OCCCN(C)C)=C(Cl)C1=O", "growth": "-33.1% (active)"}, {"smiles": "Nc1nc(-c2ccccc2)nc(N)c1N=O", "growth": "18.8% (inactive)"}, {"smiles": "Fc1ccc(-n2cc(COc3ncnc4sc5c(c34)CCCC5)nn2)cc1Cl", "growth": "101% (inactive)"}, {"smiles": "CCN(CC)CCCN1C(=O)c2c(c(C)c3c(oc4cc(O)ccc43)c2C)C1=O", "growth": "-47.9% (active)"}, {"smiles": "COc1ccc(C2C=C(c3ccc(OC)c(OC)c3)N=C3SC=C(C)N32)c(Br)c1", "note": "(stereo not given)", "growth": "101% (inactive)"}, {"smiles": "COc1cc2nc(N3CCN(C(=O)C4COc5ccccc5O4)CC3)nc(N)c2cc1OC", "note": "(stereo not given)", "growth": "104% (inactive) and 103% (inactive) and 99.9% (inactive)"}, {"smiles": "Oc1ccc(Cn2cc3c(c2-c2ccccc2)CCc2cnoc2-3)cc1", "growth": "93.8% (inactive)"}, {"smiles": "CCOC(=O)Nc1nc2ccccc2[nH]1", "growth": "101% (inactive) and -38.2% (active)"}, {"smiles": "O=C(CSc1nccc(Nc2ccc(S(=O)(=O)Nc3ccccn3)cc2)n1)c1ccc(Cl)cc1", "growth": "95.3% (inactive)"}, {"smiles": "NC(=O)CN1C(=O)c2ccccc2C1=O", "growth": "96.6% (inactive)"}, {"smiles": "CCc1nc2c(=O)[nH]cnc2o1", "growth": "106% (inactive)"}, {"smiles": "CC(=O)Oc1ccc(C23c4ccccc4C2(OC(C)=O)c2cc(OC(C)=O)ccc23)cc1", "note": "(stereo not given)", "growth": "11.7% (inactive)"}, {"smiles": "COc1ccc(C(=O)NC(=O)Nc2cc3c(cc2F)/C(=C/c2[nH]c(C)c(CCC(=O)O)c2C)C(=O)N3)c(F)c1", "growth": "20.9% (inactive)"}]}]}
